Out of some 39,000 compounds screened, about 220 (0.56%) showed activity. The list comes from a sample in which actives are over-represented; it also holds similar structures and randomly drawn compounds.
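Further: Wild-type cells incubated without shaking, value is the mean of two biological replicates.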

The assay has as its system Escherichia coli K-12 BW25113. The assay is described as follows: relative growth (OD600 normalised to plate interquartile mean) (fraction); higher = less growth inhibition, active = 0.2 or less. The following applies: 50 µM; LB; incubation time: overnight (16-24 h).
For the molecule `Cc1noc(C)c1S(=O)(=O)Nc1ccc2c(c1)C(=O)N([C@H](C)CO)C[C@@H](C)[C@H](CN(C)S(=O)(=O)c1ccc(Cl)cc1)O2`, the relative growth is 1 (inactive). For `CC(=O)OCC1=C(C(=O)O)N2C(=O)[C@@H](NC(=O)CSc3ccncc3)[C@H]2SC1`, the relative growth was 1.05 (inactive).

With `C[C@@H]1CN([C@H](C)CO)C(=O)c2cc(NS(=O)(=O)c3ccc(F)cc3)ccc2O[C@@H](C)CCCCO[C@H]1CN(C)Cc1ccccc1`, the relative growth was 0.999 (inactive).

Turning to `Cc1noc(C)c1NC(=O)N(C)C[C@H]1Oc2ccc(NC(=O)Nc3ccc(C(F)(F)F)cc3)cc2CC(=O)N([C@H](C)CO)C[C@H]1C`, the relative growth was 0.935 (inactive). The result for `CC(=O)NC[C@H]1CN(c2ccc(N3CCN(C(=O)CO)CC3)c(F)c2)C(=O)O1` reads 0.38 (inactive); that for `CCCCCCCCCCCCCCCC(=O)OC[C@H](NC(=O)C(Cl)Cl)[C@H](O)c1ccc([N+](=O)[O-])cc1`, 0.604 (inactive). Consider `Nc1ccccc1C(=O)NCCN1CCNC1=O`, for which the relative growth is 1.01 (inactive). The result for `C[C@H]1CN([C@@H](C)CO)C(=O)c2cc(NC(=O)CCCCCC(=O)Nc3ccccc3N)ccc2O[C@H]1CN(C)CC1CCCCC1` reads 0.97 (inactive); that for `C[C@@H]1CN([C@@H](C)CO)C(=O)c2cc(NS(=O)(=O)c3ccc(F)cc3)ccc2O[C@@H](C)CCCCO[C@@H]1CN(C)C(=O)Nc1ccc2c(c1)OCO2`, 1.01 (inactive). Turning to `CC(C)[C@@H](CC[C@@H](C)[C@H]1CC[C@H]2[C@@H]3[C@H](O)C[C@H]4C[C@@H](NCCCNCCCCN)CC[C@]4(C)[C@H]3CC[C@]12C)OS(=O)(=O)O`, the relative growth is 0.137 (active). `C[C@@H]1CN([C@@H](C)CO)S(=O)(=O)c2ccc(C#CC(C)(C)O)cc2O[C@@H]1CN(C)Cc1ccccc1`: the relative growth is 1 (inactive). `COC1=C(N)C(=O)c2nc(-c3nc(C(=O)O)c(C)c(-c4ccc(OC)c(OC)c4O)c3N)ccc2C1=O`: the relative growth is 0.038 (active). Take `C[C@@H]1CN([C@H](C)CO)C(=O)Cc2cc(NC(=O)Nc3ccc4c(c3)OCO4)ccc2O[C@@H]1CN(C)Cc1ccc(C(F)(F)F)cc1`: the relative growth was 1.02 (inactive). Take `C[C@@H]1CCCCO[C@@H](CN(C)C(=O)C2CCCCC2)[C@@H](C)CN([C@H](C)CO)C(=O)c2cc(NC(=O)CCC(F)(F)F)ccc2O1`: the relative growth was 0.92 (inactive). Take `C[C@H]1CN([C@@H](C)CO)C(=O)c2cccc(NC(=O)C3CC3)c2O[C@@H]1CN(C)S(=O)(=O)c1ccc(Cl)cc1`: the relative growth is 1 (inactive). Take `Cc1noc(C)c1NC(=O)Nc1ccc2c(c1)C(=O)N([C@@H](C)CO)C[C@@H](C)[C@H](CN(C)Cc1ccncc1)OCCCC[C@H](C)O2`: the relative growth is 0.993 (inactive). Regarding `C[C@@H]1CN([C@H](C)CO)C(=O)c2cc(C#CCN(C)C)cnc2O[C@H]1CN(C)C(=O)CCN1CCCCC1`, the relative growth was 0.983 (inactive). With `C[C@H](NC(=O)[C@@H](Cc1ccc2ccccc2c1)NC(=O)[C@@H](C)N)C(=O)N[C@@H](Cc1c[nH]c2ccccc12)C(=O)N[C@H](Cc1ccccc1)C(=O)N[C@@H](CCCCN)C(N)=O`, the relative growth is 0.98 (inactive). In the case of `Cc1noc(C)c1S(=O)(=O)Nc1ccc2c(c1)CC(=O)N([C@@H](C)CO)C[C@@H](C)[C@H](CN(C)S(C)(=O)=O)O2`, the relative growth is 0.975 (inactive). The result for `CC(C)(C)c1ccc(NC(=O)N[C@H]2CCCc3ccccc32)cc1` reads 1.03 (inactive). On to `CO[C@H]1CN(C)C(=O)c2cc(NS(=O)(=O)CC(F)(F)F)ccc2OC[C@@H](C)N(Cc2nccs2)C[C@@H]1C`, for which the relative growth was 0.962 (inactive). In the case of `CC1=C(C(=O)O)N2C(=O)[C@H](NC(=O)[C@@H](N)c3ccccc3)[C@H]2SC1`, the relative growth is 1.02 (inactive). `C[C@H]1CN([C@@H](C)CO)C(=O)Cc2cc(NC(=O)Nc3ccc(C(F)(F)F)cc3)ccc2O[C@@H]1CN(C)C(=O)Nc1ccc(F)cc1`: the relative growth is 1.01 (inactive). As to `CON=C(C(=O)NC1C(=O)N2C(C(=O)[O-])=C(COC(N)=O)CSC12)c1ccco1.[Na+]` (stereo unspecified), the relative growth is 0.0464 (active). With `CC1=C(C(=O)O)N2C(=O)C(NC(=O)C(N)c3ccccc3)C2SC1` (stereo unspecified), the relative growth was 1.03 (inactive).

For `C[C@H](CO)N1C[C@H](C)[C@H](CN(C)C(=O)Nc2cccc3ccccc23)Oc2ncc(C#Cc3ccccc3)cc2C1=O`, the relative growth is 0.961 (inactive).

For the molecule `CC[C@@H]1OC(=O)[C@@H](C)[C@H](O[C@H]2C[C@@](C)(OC)[C@@H](O)[C@H](C)O2)[C@@H](C)[C@H](O)[C@@](C)(O[C@@H]2O[C@H](C)C[C@H](N(C)C)[C@H]2O)C[C@H](C)C(=O)[C@@H](C)[C@H](O)[C@@]1(C)O`, the relative growth is 0.427 (inactive). With `OC[C@@H](O)[C@H]1O[C@H](c2ccccc2)OC[C@@H]1O`, the relative growth is 1.05 (inactive). On to `C[C@@H]1CN([C@H](C)CO)C(=O)c2cc(NC(=O)Nc3ccc(F)cc3)ccc2O[C@@H]1CN(C)S(=O)(=O)c1cn(C)cn1`, for which the relative growth is 1.01 (inactive). For `C[C@@H]1CN([C@H](C)CO)C(=O)c2ccccc2-c2ccccc2CO[C@@H]1CN(C)C(=O)Nc1cccc(F)c1`, the relative growth was 1.01 (inactive). As to `C=CC(=O)NCCc1ccncc1`, the relative growth is 1.05 (inactive). Turning to `Cc1noc(C)c1S(=O)(=O)Nc1cccc2c1O[C@H](CN(C)S(=O)(=O)c1cccs1)[C@H](C)CN([C@@H](C)CO)C2=O`, the relative growth was 1 (inactive). With `O=C(O)c1cn(C2CC2)c2cc(N3CCC(O)(COc4ccc(N5C[C@H](CO)OC5=O)cc4F)CC3)c(F)cc2c1=O`, the relative growth was 0.111 (active). Regarding `C[C@@H]1CCCCO[C@@H](CN(C)S(=O)(=O)c2cccs2)[C@@H](C)CN([C@H](C)CO)C(=O)c2cc(NC(=O)Nc3ccccc3)ccc2O1`, the relative growth was 1.02 (inactive).

Turning to `CCCCCCCCCCCCCCCC(=O)OC[C@@H](NC(=O)C(Cl)Cl)[C@H](O)c1ccc([N+](=O)[O-])cc1`, the relative growth was 1.03 (inactive). Take `Cl.Cl.N=C(NCCCCCCNC(=N)NC(=N)Nc1ccc(Cl)cc1)NC(=N)Nc1ccc(Cl)cc1`: the relative growth is 0.0423 (active). With `CCOC(=O)CCC(=O)O[C@H]1[C@H](O[C@@H]2[C@@H](C)[C@H](O[C@H]3C[C@@](C)(OC)[C@@H](O)[C@H](C)O3)[C@@H](C)C(=O)O[C@H](CC)[C@@](C)(O)[C@H](O)[C@@H](C)C(=O)[C@H](C)C[C@@]2(C)O)O[C@H](C)C[C@@H]1N(C)C`, the relative growth is 0.0544 (active).

`COc1ccc(NC(=O)N(C)C[C@@H]2OCCCC[C@H](C)Oc3ccc(NS(=O)(=O)c4cccs4)cc3C(=O)N([C@H](C)CO)C[C@H]2C)cc1`: the relative growth is 0.941 (inactive). Turning to `C[C@H]1CCCCO[C@H](CN(C)Cc2ccncc2)[C@@H](C)CN([C@@H](C)CO)C(=O)c2cc(NC(=O)C3CCCCC3)ccc2O1`, the relative growth is 0.956 (inactive). `Cc1nc(CN)c(C)o1`: the relative growth is 0.995 (inactive). For the molecule `CN(C)c1cc(NC(=O)CNC(C)(C)C)c(O)c2c1C[C@H]1C[C@H]3[C@H](N(C)C)C(=O)[C@@H](C(N)=O)C(=O)[C@@]3(O)C(=O)[C@H]1C2=O`, the relative growth is 1.01 (inactive). For `Nc1ccccc1OCc1ccccc1`, the relative growth was 0.955 (inactive).

As to `COc1ccc(CN(C)C[C@H]2OCCCC[C@H](C)Oc3ccc(NS(=O)(=O)c4ccc(C)cc4)cc3C(=O)N([C@@H](C)CO)C[C@@H]2C)cc1`, the relative growth is 0.982 (inactive). As for `Cc1cccc(NC(=O)Nc2ccc3c(c2)C(=O)N(C)[C@@H]2CC[C@@H](CC(=O)NCc4ccccc4Cl)O[C@@H]2CO3)c1`, the relative growth was 0.998 (inactive). Consider `Cc1cn([C@H]2CC[C@@H](CO)O2)c(=O)[nH]c1=O`, for which the relative growth was 0.531 (inactive).

Take `COc1ccc2cc1Oc1ccc(cc1)C[C@H]1c3c(cc4c(c3Oc3cc5c(cc3OC)CCN(C)[C@@H]5C2)OCO4)CCN1C`: the relative growth is 0.993 (inactive). In the case of `C[C@@H]1CN([C@H](C)CO)C(=O)c2cccc(NS(=O)(=O)c3ccc(Cl)cc3)c2O[C@H]1CN(C)C(=O)Nc1cccc2ccccc12`, the relative growth was 1.02 (inactive). As for `Cc1noc(C)c1S(=O)(=O)N(C)C[C@H]1Oc2c(NC(=O)C3CCCCC3)cccc2C(=O)N([C@@H](C)CO)C[C@H]1C`, the relative growth was 1.01 (inactive).

For the molecule `C[C@H]1CN([C@@H](C)CO)C(=O)Cc2cc(NC(=O)CCCCCC(=O)Nc3ccccc3N)ccc2O[C@H]1CN(C)C(=O)Nc1ccc(C(F)(F)F)cc1`, the relative growth is 0.958 (inactive).

In the case of `Cc1scc2c1N(C(=O)CN1CCN(C)CC1)c1ccccc1NC2=O.Cl`, the relative growth is 0.044 (active).

Regarding `COc1cc2c(cc1OC)C(=O)C(CC1CCN(Cc3ccccc3)CC1)C2.Cl` (stereo unspecified), the relative growth is 0.0489 (active). Take `C[C@H]1CN([C@@H](C)CO)S(=O)(=O)c2ccc(Br)cc2O[C@@H]1CN(C)C(=O)c1cccnc1`: the relative growth is 0.972 (inactive).

For the molecule `CC(C)NC(=O)N[C@@H]1CC[C@@H](CCN)O[C@H]1CO`, the relative growth was 0.989 (inactive). As for `Cc1ccc(S(=O)(=O)N(C)C[C@@H]2Oc3c(NC(=O)Nc4cccc5ccccc45)cccc3C(=O)N([C@H](C)CO)C[C@@H]2C)cc1`, the relative growth was 1 (inactive).

With `C/C(=C\C(=O)OCCCCCCCCC(=O)O)C[C@@H]1OC[C@H](C[C@@H]2O[C@H]2[C@@H](C)[C@H](C)O)[C@@H](O)[C@H]1O`, the relative growth is 0.166 (active). Take `C[C@@H]1CN([C@H](C)CO)C(=O)c2cccc(NS(C)(=O)=O)c2O[C@@H]1CN(C)C(=O)NC1CCCCC1`: the relative growth was 0.99 (inactive).

For the origin of these results see the supplement of paper PMC9446081.
